According to ChEMBL document CHEMBL3988442, “University of Dundee, Small-Polar-MMV Screening Library” (2021):
About 13,000 (27%) of roughly 48,000 compounds showed an effect of 50% or more. The list shows a part of the results.

test system: Wolbachia pipientis; assay: Anti-Wolbachia Cell-Based Screen; assay type: functional; design: scale not given: in the data most compounds retested in dose-response had high values; conditions: 5 µM

SMILES	Percent Effect [%]
CN1CCOC(CNCc2nc(-c3cccnc3)no2)C1 (stereo not drawn)	17.39
CCCN1CCc2nc(SCc3ccccc3F)[nH]c(=O)c2C1	16.02
CCCn1cnc2c1CN(C(=O)c1ccc(F)cc1)[C@H](C(=O)OC)C2	6.422
Cc1cc(CC(C)NC(=O)c2cccc(CC3CCNCC3)c2)[nH]n1 (stereo not drawn)	-1.026
O=C(c1cccnc1N1CCN(Cc2ccoc2)CC1)N1CCCCC1	11.57
CC(C)(CNc1ccccc1S(=O)(=O)C(F)F)N1CCOCC1	14.98
CC(C)(C)c1n[nH]c(C2CN(C(=O)c3ccsc3)CCO2)n1 (stereo not drawn)	-3.296
CC(NC(=O)CCCOc1cccc(F)c1)c1ccncc1 (stereo not drawn)	-15.4
Cn1cccc1-c1cc(C(=O)NCCc2nnc(N)s2)[nH]n1	-4.601
COc1ccccc1CN(C)c1nccc(-c2cn(C)nc2C)n1	-7.113
O=C(O)C(F)(F)F.O=C(c1ccccn1)N1CCc2ncc(Cn3cccn3)n2CC1	108.7
Cc1cc(-n2cccn2)ccc1CN1CCOCC(CN(C)C)C1 (stereo not drawn)	-16.76
O=C(CNC(=O)c1ccccc1Cl)Nc1nccs1	1.164
Cc1ccc2c(c1)CN(C(=O)c1cccnc1)C(CN(C)C)CO2.Cl (stereo not drawn)	73.73
CC(C)n1nc(CN2CCCCC2)c2c1CN(C(=O)c1ccno1)C2.O=C(O)C(F)(F)F	85.62
Cc1nn(C)c(C)c1S(=O)(=O)NCCn1ccc(-c2cccs2)n1	-20.8
COc1ccccc1C1(C(=O)NCCN2CCOCC2)CCOCC1	3.862
Cc1ccccc1N1CCN(C(=O)c2cnc(N(C)C)nc2C)C(C)C1 (stereo not drawn)	26.11
COCCOc1cccc(CNCC2CN(C)CCO2)c1 (stereo not drawn)	121.8
CO[C@H]1CC[C@H]2[C@H]1OCCN2C(=O)c1nn(C)c2ccccc12	119
CS(=O)(=O)NCC(=O)N1CCCC1c1noc(C2CC2)n1 (stereo not drawn)	-4.288
FC(F)(F)C1CCCn2c(CNCc3cccs3)nnc21 (stereo not drawn)	-7.2
CCc1cnc(CN(C(C)=O)C2CCN(CCc3cccs3)C2)o1 (stereo not drawn)	1.615

SMILES	Percent Effect [%]
COC(=O)c1cccc(C(=O)N2CCN(c3cc(C)ccc3C)CC2)n1	123.5
CCC1(CC)C(=O)NC(=O)N=C1Nc1ccc(C)cc1	121.1
COCCn1c2c(ccc1=O)CCN(Cc1ccoc1)CC2	106.6
CC1(Cc2ccc(Cl)cc2)Cc2cc(CCC(=O)O)ccc2O1 (stereo not drawn)	128.5
Cl.c1cnc(Nc2cncc(C3CCCN3)n2)cn1 (stereo not drawn)	154.6
CC(C)(C)CN1CC(COc2ccccc2)Oc2ccncc2S1(=O)=O (stereo not drawn)	80.37
c1csc(N2CCN(Cc3cc4n(n3)CCNC4)CC2)n1	-2.451
O=C(c1ccco1)N1CCC(n2cc(-c3ccsc3)nn2)CC1	0.1659
O=C1N(CC2CC2)C(c2c[nH]nc2-c2cccnc2)NC12CCCC2 (stereo not drawn)	1.582
Cc1ccc(CNc2cc(N3CCCC3CO)ncn2)s1 (stereo not drawn)	116.3
COc1cc(NCCNC(=O)c2ccc3[nH]ccc3c2)cc(OC)c1	-37.35
CC(NCc1c(C(C)C)nn(C)c1N1CCOCC1)C(N)=O (stereo not drawn)	1.644
Cc1noc(-c2cccnc2N2CCOC(C)(c3cnn(C)c3)C2)n1 (stereo not drawn)	-3.53
NC(=O)C1CCN(Cc2cccc(NC(=O)c3ccsc3)c2)CC1	-7.959
NC(=O)C1CCN(c2cncc(-n3cccn3)n2)CC1	4.657
O=C(c1scc2c1OCCO2)N1CCN(Cc2cccc(F)c2)CC1	-25.63
CNS(=O)(=O)c1cccc(CNC(=O)NCC2CCOC2)c1 (stereo not drawn)	-2.881
O=C(NCc1ccc(Br)c(F)c1)Nc1cn[nH]c1	110.2
CN(Cc1cc(C2CC2)[nH]n1)C(=O)c1ccccc1C1CCNC1 (stereo not drawn)	6.983
Cc1cc(C)cc(C(=O)NCCCNc2ncccn2)c1	-23.32
O=C(O)c1ccc(OC2CCOCC2)cc1	3.994
Cc1nccn1C1CCCN(C(=O)c2ccc3c(c2)CCC3)C1 (stereo not drawn)	108.9
CC(C)Oc1ccc(CN2CCCC(N3CCOCC3)C2)cc1CO (stereo not drawn)	-0.1551

SMILES	Percent Effect [%]
O=C(CCc1ccsc1)Nc1cnccc1O	9.927
Cc1noc(C)c1CN1CCN(Cc2cccnc2)c2ncccc2C1.O=C(O)C(F)(F)F.O=C(O)C(F)(F)F.O=C(O)C(F)(F)F	-12.75
O=C(Nc1ccc2c(c1)OCO2)N1CCN(CCn2ccnc2)CC1	-13.91
CCOCC(O)CN1CCN(C(=O)c2ccccc2F)CC1 (stereo not drawn)	82.64
NC(=O)C(NCCc1ccc(Cl)s1)c1ccccc1 (stereo not drawn)	0.1259
Cc1n[nH]c(C)c1CN(C)C(C(=O)O)c1c(F)cccc1OC(C)C (stereo not drawn)	-15.01
Cc1cccc(N2CCN(C(=O)CN3CCC(C(N)=O)CC3)CC2)c1	3.313
NC(=O)C1CN(C(=O)C2(c3ccc(F)cc3F)CCCC2)CCO1 (stereo not drawn)	-8.523
CC1=N[C@@]2(CC[C@@H]3CN(C(=O)NC(C)C)C[C@@H]32)C(=O)N1CC1CC1	1.3
CC(C)CC1(C(=O)NCc2nncn2C2CC2)CCC1	-7.53
Cc1nn(C)c(C)c1CN(C)C(C(=O)O)c1ccc(F)cc1F (stereo not drawn)	99.54
Cn1cccc1C(=O)NC[C@H]1C[C@@H]2CN(C(=O)c3ccno3)C[C@H]2O1	1.866
CCN(CC)CC1CN(CCc2ccccc2)Cc2nccn2C1.O=C(O)C(F)(F)F.O=C(O)C(F)(F)F (stereo not drawn)	77.99
O=C(CCc1cc2n(n1)CCCN(Cc1ccccc1F)C2)NC1CC1	0.7471
CN(Cc1nc(CS(C)(=O)=O)no1)c1ccccc1	1.355
CCCc1nc(CN(CC)C(=O)c2ccc3ncsc3c2)no1	-3.567
CCOC(C)c1noc(CN2CCCNCC2)n1 (stereo not drawn)	2.297
Cc1cnn(CCC(=O)N2CCOC(c3nc(C(C)(C)C)n[nH]3)C2)c1 (stereo not drawn)	0.508
CC1CN(C(=O)NCc2ccn(C)c2)CCN1CC(F)(F)F (stereo not drawn)	-7.034
c1ccc2nc(N3CCCC(Cn4cncn4)C3)cnc2c1 (stereo not drawn)	3.637
Cn1ccc(C(=O)NC2CCC23CCN(C(=O)c2ccnnc2)CC3)c1 (stereo not drawn)	9.055
CCN(CC)S(=O)(=O)N1CCCN(CC(=O)NC(C)C)CC1	-10.54
